Where “and” joins values, the source holds several entries; their conditions need not be identical. Equal entries are not always repeated. Inconclusive results are not listed. More than one record can exist for a structure, and the calls need not agree. Calls of active or inactive are those of the source. Unless noted, the call rests on the fitted dose curve; in most records, active means well fitted curve in the direction sought with a large enough effect in the repeat runs; inconclusive means weak or mixed curves; inactive means no such curve, though single readings can be large; an effect the other way counts as inactive or inconclusive.
How the values were obtained:
[1] = qHTS assay for small molecule agonists of the p53 signaling pathway (AID 651631; calls by dose curve; further: nearly all actives have a fitted effect of over 15% in size; further: potency means the concentration at half of the fitted maximal effect)
Procedure, shortened: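 Fluorescence intensity from cleaved LiveBLAzer B/G substrate (2 h, room temperature) served as the signal. Beforehand, HCT-116 reporter cells bearing p53 response elements were treated 16 h at 37 °C with DMSO-dissolved compounds.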

[2] = qHTS assay for small molecules that induce genotoxicity in human embryonic kidney cells expressing luciferase-tagged ATAD5 (AID 651632); further: nearly all actives have a fitted effect of over 15% in size
Procedure, shortened: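 HEK293T cells carrying a luciferase reporter tagged to ATAD5 were exposed to compound or DMSO vehicle for 16 hr at 37C, 5% CO2. Amplite was added, and after 30 min at room temperature luciferase activity was read as a marker of ATAD5 induction.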

[3] = qHTS assay for small molecule agonists of the p53 signaling pathway - cell viability (AID 651633; calls by dose curve;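 further: p53RE-bla HCT reporter cells with a stable beta-lactamase p53 reporter; series mostly up to about 83 µM; nearly all actives have a fitted effect of over 30% in size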)
Procedure, shortened: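 Viability counter-read: CellTiter-Glo luminescence (30 min, room temperature) in the same p53RE-bla plates. These plates had been exposed to compounds for 16 h at 37 C.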

[4] = qHTS assay for small molecules that induce genotoxicity in human embryonic kidney cells expressing luciferase-tagged ATAD5 - cell viability (AID 651634; calls by dose curve; further: nearly all actives have a fitted effect of over 25% in size; further: potency means the concentration at half of the fitted maximal effect)
Procedure, shortened: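 HEK293T cells expressing luciferase-tagged ATAD5 were exposed to compound or DMSO for 15.5 hr at 37C, 5% CO2. Viability was then read as live-cell protease activity by CellTiter-Fluor fluorescence after 30 min at 37C.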

[5] = qHTS assay for small molecule disruptors of the mitochondrial membrane potential - cell viability (AID 720634; calls by dose curve;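 further: human HepG2 liver cancer cells; series mostly up to about 83 µM; nearly all actives have a fitted effect of over 20% in size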)
Procedure, shortened: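 HepG2 cells seeded overnight at 37 C, then exposed to compound or DMSO for 1 hr at 37 C, 5% CO2. m-MPI dye added, then CellTiter-Glo for 30 min at room temperature; viability read as ATP luminescence.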

[6] = qHTS assay for small molecule disruptors of the mitochondrial membrane potential (AID 720635); further: potency means the concentration at half of the fitted maximal effect
Procedure, shortened: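 Mitochondrial membrane potential tracked with Mito-MPS dye, red aggregates (ex 540/em 590 nm) against green monomers (ex 490/em 535 nm). Compound treatment 1 hr at 37C, dye 30 min in HepG2.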

[7] = qHTS assay to test for compound auto fluorescence at 590 nm (red) in HepG2 cells (AID 720674)
Procedure, shortened: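 Red autofluorescence (Ex/Em 540/590 nm, Rose Bengal sodium equivalents) was measured in HepG2 cells, 2,000 per well in MEM plus 10% FBS, plated overnight at 37 C. Readings were taken 1 hr after adding 23 nL compound or DMSO, at 37 C and 5% CO2.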

[8] = qHTS assay to test for compound auto fluorescence at 535 nm (green) in HepG2 cells (AID 720675)
[9] = qHTS assay to test for compound auto fluorescence at 460 nm (blue) in HEK293 cells (AID 720678); further: potency means the concentration at half of the fitted maximal effect
Procedure, shortened: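 Auto fluorescence in the blue band was quantified as triamterene equivalency. HEK293 cells were seeded at 2,000/well, dosed after a 4-5 hr attachment, and kept overnight at 37C before the 405/460 nm reading.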

[10] = qHTS assay to test for compound auto fluorescence at 590 nm (red) in HEK293 cells (AID 720679)
Procedure, shortened: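 Autofluorescence equivalency to Rose Bengal sodium, 540/590nm, in HEK293 cells exposed overnight to 23 nL compound per well.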

Measured: Potency
Tags describe the fitted curve by direction and shape or compound fluorescence and quenching.

CC(=O)CC(=O)N(C)C
inactive: all assays above

COC(=O)OC
inactive: all assays above

COC(=O)CCCCC(=O)OC
inactive: all assays above

C[Si](C)(C)N[Si](C)(C)C
inactive: all assays above

CC(C)=CCC/C(C)=C/C=O
inactive: all assays above

COc1c2ccoc2cc2oc(=O)ccc12
inactive: all assays above

CCCOC(=O)NCCCN(C)C
inactive: all assays above

Oc1ccc(Cc2ccccc2O)cc1
active: [6] 11 µM and 27.3 µM
inactive: all other assays above

CC(=O)OCc1ccc2c(c1)OCO2
inactive: all assays above

CC1(C)[C@@H](O[C@H]2O[C@H](C(=O)O)[C@@H](O)[C@H](O)[C@H]2O[C@@H]2O[C@H](C(=O)O)[C@@H](O)[C@H](O)[C@H]2O)CC[C@]2(C)[C@H]3C(=O)C=C4[C@@H]5C[C@@](C)(C(=O)O)CC[C@]5(C)CC[C@@]4(C)[C@]3(C)CC[C@@H]12
inactive: all assays above

CCOC(=O)CC(=O)OCC
inactive: all assays above

NC(=O)c1ncn([C@@H]2O[C@H](CO)[C@@H](O)[C@H]2O)n1
active: [1] 13.3 µM and 64.4 µM
inactive: all other assays above

CCCCCCCCC(=O)O
inactive: all assays above

CC(O)CNCC(C)O (stereo not drawn)
inactive: all assays above

COc1ccc([C@@H]2CC(=O)c3c(O)cc(O[C@@H]4O[C@H](CO[C@@H]5O[C@@H](C)[C@H](O)[C@@H](O)[C@H]5O)[C@@H](O)[C@H](O)[C@H]4O)cc3O2)cc1OC
inactive: all assays above

CC(=O)OC[C@H]1O[C@@](COC(C)=O)(O[C@H]2O[C@H](COC(C)=O)[C@@H](OC(C)=O)[C@H](OC(C)=O)[C@H]2OC(C)=O)[C@@H](OC(C)=O)[C@@H]1OC(C)=O
inactive: all assays above

Nc1nc(N)c2nc(-c3ccccc3)c(N)nc2n1
active: [1] 26.6 µM and 15.5 µM and 34.4 µM | [9] 14.1 µM [fluorescent] and 31.6 µM [fluorescent] and 35.5 µM [fluorescent]
inactive: all other assays above

CC(=O)C(C)C
inactive: all assays above

c1cnc2c(c1)ccc1cccnc12
active: [1] 30.9 µM and 24.3 µM | [4] 6.92 µM and 3.86 µM and 7.7 µM | [6] 30.6 µM
inactive: all other assays above

Cc1ccncc1
inactive: all assays above

CC(=O)Nc1ccc(CC(=O)O)cc1
inactive: all assays above

CCCCCCC(=O)O
inactive: all assays above

Cc1ccc(C)c(S(=O)(=O)O)c1
inactive: all assays above

Cc1cc(C)cc(O)c1
inactive: all assays above

CC(=O)OCCC(C)C
inactive: all assays above

CC/C(C)=N/O
inactive: all assays above

O=C1OC(=O)c2c(Cl)c(Cl)c(Cl)c(Cl)c21
inactive: all assays above

O=C(O)C1=NN(c2ccc(S(=O)(=O)O)cc2)C(=O)C1
inactive: all assays above

CCCCCCCC(=O)O
inactive: all assays above

O=[N+]([O-])c1ccccc1C(F)(F)F
inactive: all assays above

CCCCCNCCCCC
inactive: all assays above

CCOC(=O)c1ccc(O)cc1
inactive and 21.7 µM (active): [6]
inactive: all other assays above

CCCCC(CC)COC(=O)c1ccc(C(=O)OCC(CC)CCCC)cc1 (stereo not drawn)
inactive: all assays above

O=[N+]([O-])c1cc(C(F)(F)F)ccc1Cl
inactive: all assays above

Cc1cc(CC(=O)O)n(C)c1C(=O)c1ccc(Cl)cc1
inactive: all assays above

Cc1cc(C)c(O)c(C)c1
inactive: all assays above

CCCCCCCCO
inactive: all assays above

CCc1cccc(O)c1
inactive: all assays above

C=C(CC(=O)O)C(=O)O
inactive: all assays above

OB(O)O
inactive: all assays above

CCCCCCCCCCCCCC(=O)O
inactive: all assays above

NC(=O)NC(N)=O
inactive: all assays above

Cc1ccccc1Cl
inactive: all assays above

O=C(c1ccccc1)c1ccc(O)c(O)c1O
active: [6] 48.6 µM
inactive: all other assays above

CCn1cc(C(=O)O)c(=O)c2cc3c(cc21)OCO3
inactive: all assays above

Brc1ccc(Oc2ccc(Br)cc2)cc1
active: [6] 21.7 µM and 27.3 µM
inactive: all other assays above

O=c1c(O)c(-c2ccc(O)c(O)c2)oc2cc(O)cc(O)c12
active: [1] 49 µM | [4] 54.5 µM
not listed: [6]
inactive: all other assays above

C=C(C)CC(C)(C)C
not listed: [6]
inactive: all other assays above

NC(N)=S
inactive: all assays above
